The structures appear in SMILES notation. “And” between values parts separate entries of the source, which are not always exact repeats. Equal values may be shown once.

The nature of this assay: qHTS profiling for inhibitors of Plasmodium falciparum (3D7) proliferation (AID 743322).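 Note: infected erythrocytes exposed to compound for 72 h before lysis; 100% = DMSO vehicle wells and 0% = 0.29 µM artemisinin.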 The settings on record: P. falciparum 3D7 proliferation; at 28.7 µM (top of the series) unless noted. An excerpt: Plasmodium falciparum is a virulent malarial parasite that kills 1-2 million people worldwide each year. Transmitted by mosquitoes, the sporozoite form of the parasite enters the blood stream to infect hepatocytes, where they become merozoites that infect red blood cells (erythrocytes). Within erythrocytes, merozoites begin a […] cycle of growth and division, after which the parasite is released to infect new red blood cells. Gametocytes, which form within erythrocytes as well, circulate in the bloodstream and are ingested by the mosquito, thereby completing the life cycle. To profile malarial isolates for differential chemical responses and to identify inhibitors of malarial growth, an assay that measures P. falciparum growth and replication within erythrocytes was employed. This assay uses a DNA binding fluorescent dye (SYBR Green) to detect parasite DNA following cell lysis. Because mature erythrocytes lack DNA, only Plasmodium-derived DNA is detected.
The SYBR Green viability assay was adapted from a method described previously (Plouffe et al., 2008). For screening 3 ul culture medium was dispensed into 1536 well black clear bottom plates (Aurora Biotechnologies) using a Multidrop Combi (Thermo Fisher Scientific Inc.), 23 nL compounds in DMSO were added by a pin tool (Kalypsys), and 5 ul of erythrocytes infected with P. falciparum (0.3% parasitemia, 2.5% hematocrit final concentration) were added. The plates were incubated at 37 C in a humidified incubator in 5% CO2 for 72 h, and 2 ul lysis buffer (20 mM Tris HCl, 10 mM EDTA, 0.16% saponin, 1.6% triton X, 10X SYBR Green I supplied as 10,000X […] by Invitrogen) was added to each well. The plates were mixed for 25 sec with gentle shaking and incubated overnight at room temperature in the dark. The following morning, fluorescence intensity at 485(14) nm excitation and 535(25) nm emission wavelengths was measured on an EnVision (Perkin Elmer) plate reader. Plate reads were normalized relative to the control inhibitor (0.29 uM artemisinin) and vehicle (DMSO) wells present on each plate and then corrected by an algorithm using vehicle-only control plates at the beginning and end of the compound plate stack.
(In general: Quantitative high-throughput screening tests each substance at several concentrations.)
Consider `Nc1nc(Cl)nc2c1ncn2[C@H]1C[C@H](O)[C@@H](CO)O1`, for which the remaining parasite growth % (stronger effect = lower value) was found to be 83.8% [at 57.5 µM].
Under `Cc1cc(C2CCCCC2)n(O)c(=O)c1` stands -0.4%; under `CC(C)c1ccc2c(c1)c(SC(C)(C)C)c(CC(C)(C)C(=O)O)n2Cc1ccc(Cl)cc1`, 39.7%.
The value for `COc1cc(Nc2c(C#N)cnc3cc(OCCCN4CCN(C)CC4)c(OC)cc23)c(Cl)cc1Cl` was -0.245%.
Consider `CCN(CCO)CCCC(C)Nc1ccnc2cc(Cl)ccc12` (centres undefined), for which the remaining parasite growth % (stronger effect = lower value) was 0.834% and 0.742%.
Consider `CCc1nc(N)nc(N)c1-c1ccc(Cl)cc1`, for which the remaining parasite growth % (stronger effect = lower value) is -1.1%.
The value for `Nc1cccc2c1CN(C1CCC(=O)NC1=O)C2=O` (centres undefined) was 98.3% [at 57.5 µM] and 94.5% [at 57.5 µM].
Turning to `CCN(CC)C(=S)SSC(=S)N(CC)CC`, the remaining parasite growth % (stronger effect = lower value) stood at 99.1%.
Under `CCCCN(CCCC)CCC(O)c1cc2c(Cl)cc(Cl)cc2c2cc(C(F)(F)F)ccc12` (centres undefined) stands -0.286% [at 9.63 µM].
The value for `S=c1nc[nH]c2nc[nH]c12` was 58.5% [at 57.5 µM].
With `Cc1cccc(C)c1OCC(=O)N[C@@H](Cc1ccccc1)[C@@H](O)C[C@H](Cc1ccccc1)NC(=O)[C@H](C(C)C)N1CCCNC1=O`, the remaining parasite growth % (stronger effect = lower value) is -1.44%.
Under `Cc1cccc(-c2[nH]ncc2-c2ccc3ncccc3n2)n1` stands 92.9% [at 57.5 µM]; under `CCOC(=O)C(C)Oc1cccc2c(=O)n(CC(=O)Nc3ccc4c(c3)OCCO4)ccc12` (centres undefined), 115%; under `Cc1nc(Nc2ncc(C(=O)Nc3c(C)cccc3Cl)s2)cc(N2CCN(CCO)CC2)n1`, 71.9%.
Turning to `Cc1ccc(NC(=O)c2ccc(CN3CCN(C)CC3)cc2)cc1Nc1nccc(-c2cccnc2)n1`, the remaining parasite growth % (stronger effect = lower value) turned out to be 1.04%.
Under `CCOC(=O)C1=C(O)C(=O)N(Cc2ccccc2)C1` stands 34%; under `CN(C)c1ccc2nc3ccc(=[N+](C)C)cc-3sc2c1`, 1.85% [at 57.5 µM]; under `O=c1cc(N2CCOCC2)oc2c(-c3ccccc3)cccc12`, 105%.
The value for `CC(C)C[C@H](NC(=O)[C@H](Cc1ccccc1)NC(=O)c1cnccn1)B(O)O` was -0.334%; that for `NC(=NCc1ccccc1)NC(=O)c1nc(Cl)c(N)nc1N` was -0.258% [at 18.4 µM].
Under `Cc1cccc(C#Cc2ccccc2)n1` stands 106%.
Regarding `CCN(CC)CCOc1ccc(Nc2ncc3cc(-c4c(Cl)cccc4Cl)c(=O)n(C)c3n2)cc1`, the remaining parasite growth % (stronger effect = lower value) was 0.673%.
The value for `C[C@@H](N)C1CCC(C(=O)Nc2ccncc2)CC1` (some centres undefined) was 103%; that for `COc1cc2c(N3CCN(C(=O)Nc4ccc(OC(C)C)cc4)CC3)ncnc2cc1OCCCN1CCCCC1` was -0.248%.

The record behind these values is PubChem BioAssay (NCATS).
